# Screening results deposited in PubChem BioAssay by National Center for Advancing Translational Sciences (NCATS).
# A selection: hits, their analogues and other compounds. The true share with any hit is near 3%.
# IP6K1 inhibitor: blocks human inositol hexakisphosphate kinase 1; IP6K1 kinase, ADP-Glo luminescence, 2 h; hits give low values; activity change, % (series mostly up to about 58 µM); 140,000 compounds, 0.81% hits; AID 1645851; in the data active = activity change below about -25%; note: % is set by controls: 0 for no effect and ±100 for the full control effect
# Target sequence (Q92551 whole entry, looked up): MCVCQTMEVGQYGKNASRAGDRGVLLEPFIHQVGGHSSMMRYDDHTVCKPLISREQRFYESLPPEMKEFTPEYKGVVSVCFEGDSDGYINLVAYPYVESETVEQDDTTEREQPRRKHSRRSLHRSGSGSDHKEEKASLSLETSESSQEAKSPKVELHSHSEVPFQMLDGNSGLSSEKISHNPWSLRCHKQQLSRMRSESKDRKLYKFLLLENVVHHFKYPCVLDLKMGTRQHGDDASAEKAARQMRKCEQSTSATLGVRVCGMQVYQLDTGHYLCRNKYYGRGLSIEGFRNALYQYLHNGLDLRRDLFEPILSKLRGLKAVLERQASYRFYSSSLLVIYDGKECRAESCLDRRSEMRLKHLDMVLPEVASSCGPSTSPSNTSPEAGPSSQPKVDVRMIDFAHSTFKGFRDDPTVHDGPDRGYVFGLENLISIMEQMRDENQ
#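 ADP-Glo luminescence measures ADP made by human IP6K1 during a 2 h RT reaction with ATP/IP6 (mix at 1.3 mM/130 uM); top library doses 57.5 and 19.1 uM final.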
# SNCA expr inhib: inhibitors of alpha-synuclein (SNCA) gene expression; HEK-293 SNCA-luciferase knock-in, luminescence, 24 h; Potency, µM (top dose mostly 57.2 µM), inactives show at the highest dose activity change, negative = inhibition, hits mostly inhibitors; 140,000 compounds, 0.17% hits; AID 1671194;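 note: potency is the fitted concentration of half-maximal effect; plate controls were DMSO cells for no effect and cell-free wells for full effect; nearly all actives have a fitted effect of over 45% in size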
# SNCA viab count: counter-screen for SNCA expression inhibitors: cell viability. HEK-293-SNCA-luc viability, GF-AFC fluorescence, 24 h. Potency, µM (top dose mostly 57.1 µM), for inactives: top-dose activity change, negative = cytotoxicity, usual class: cytotoxic. 150,000 compounds, 0.12% hits. AID 1671193;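 note: potency is the fitted concentration of half-maximal effect; 0% = DMSO-treated cells and -100% = medium-only wells without cells; nearly all actives have a fitted effect of over 30% in size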
#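 Cytotoxicity counterscreen: after 24 h compound treatment of genome-edited SNCA-luciferase HEK-293 cells, live-cell protease substrate GF-AFC read by fluorescence after 30 min; activity scaled between DMSO (0%) and medium-only (-100%), curves Hill-fitted.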
# KDM5B inhibitor: KDM5B demethylase inhibition | Q9UGL1 | KDM5B demethylase, FDH-coupled NADH fluorescence (FDH is formaldehyde dehydrogenase) | Potency, µM (series often up to 57.7 µM), actives largely listed as inhibitors | 220,000 compounds, 2.6% hits; note: potency is the fitted concentration of half-maximal effect; 0% is about no effect; nearly all actives have a fitted effect of over 70% in size
#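 Inhibition is measured as reduced NADH fluorescence generation from FDH coupling to formaldehyde release. Truncated KDM5BΔAP at 200 nM final acts on H3K4me3 peptide (12.5 µM in substrate mix) in pH 7.5 HEPES buffer with Tween-20, 30 min, room temperature.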
# * = called active by the depositor; i = inactive; ? = inconclusive; . = not tested or not shown; [ ] = dose if it differs, or a comment. Unless noted, calls come from the whole dose curve; as a rule, active = well fitted curve in the direction sought with a large enough effect; inconclusive = small, poorly fitted or top-dose-only effect, or another doubt; inactive = no such curve, though single readings can be large; an effect the other way counts as inactive or inconclusive.
SMILES,IP6K1 inhibitor,SNCA expr inhib,SNCA viab count,KDM5B inhibitor
O=C(CCn1ccc2ccccc21)N1CCN(S(=O)(=O)c2cccc(F)c2)CC1,.,.,.,i
COc1cccc(CN2CCNc3cnc(-c4ccccc4)cc3C2)c1,-14.1,13.6%[87.6 µM],-8.0%[87.6 µM],35.5µM*
Cc1ccc(-n2cccc2C=O)cc1C,.,.,.,i
CCCN1CCCC2(CCN(c3cc(C)c4cccc(OC)c4n3)C2)C1=O (stereo not drawn),-9.6,-27.0%,-1.5%,28.2µM*
CC(C)CNC(=O)CSc1nc(-c2ccccc2)[nH]c1S(=O)(=O)c1ccccc1,.,.,.,i
COCC1CN(C2CCC2)CC12CCN(C(=O)c1sc(C)nc1C)CC2 (stereo not drawn),5.4,13.6%,6.0%,.
CC(C)c1nc2c(c(-c3ccc(Cl)cc3)n1)CCN(CC1CCCCC1)CC2,-4.4,?,3.4%,35.5µM*
COc1ccc(-c2cc(C(=O)NCc3c(C)cc(C)[nH]c3=O)c3c(c2)N(C)CCO3)cc1,-13.6,-11.4%[87.6 µM],-2.7%[87.6 µM],31.6µM*
COc1ccccc1-c1ccc(CN2CCCCC2C(=O)N2CCC(c3ccccc3)CC2)cc1 (stereo not drawn),11.6,.,.,.
O=C(NCc1nnc2c(-c3nc(C4CC4)no3)cccn12)c1nccc2ccccc12,44.9,6.7%,-16.5%,?
O=C(C1C2C(=O)N(Cc3ccc(F)cc3)C[C@@]23C=C[C@@H]1O3)N1CCSCC1 (stereo partly drawn),-12.4,-0.5%,-9.5%,i
COC(=O)c1ccc(CN2C(=O)[C@@H]3C[C@@H](O)CN3C3(CN(Cc4ccc(OC)c5ccccc45)C3)C2=O)cc1,-4.9,-29.5%,-20.5%,?
O=C(NCC(F)(F)F)c1ccc2c(c1)C1(CCN(CC3CC3)C1)CN2Cc1ccccc1 (stereo not drawn),19.4,-13.0%,-0.5%,20µM*
O=C(Nc1ccccc1)c1ccc(Cn2ccn3nc4c(c3c2=O)CCCC4)cc1,-4.9,9.0%,-15.1%,22.4µM*
CC(C)Cn1nc(C(=O)Nc2nc3c(s2)CN(C)CC3)c2ccccc2c1=O,.,.,.,i
NC(=O)C1CCCc2c1[nH]c1ccc(Cl)cc21 (stereo not drawn),.,8.57µM*,?,.
O=C(c1ccccc1Cl)N1CCc2c(nc3cc(-c4ccccc4)[nH]n3c2=O)C1,14.1,-13.3%,4.2%,35.5µM*
Cn1cnc2cc(-c3ccc(N4CCOCC4)cc3)cc(C(=O)NCc3cccnc3)c21,-0.6,12.5%[87.6 µM],-8.2%[87.6 µM],?
COc1ccc(S(=O)(=O)Nc2nc3ccccc3nc2Nc2cccc(OC)c2)cc1,.,.,.,i
O=C(NCc1ccccc1)c1ccc2nnc(-c3cc(C(F)(F)F)cc(C(F)(F)F)c3)n2c1,-9.8,-24.9%,-20.7%,.
Cc1ccc(-c2cc3c(=O)n(CCNC(=O)c4ccc(Cl)cc4)ccn3n2)c(C)c1,1.2,6.0%,-3.8%,i
CC1(C(=O)NC2CCOCC2)CCCc2cnc(Nc3ccccc3)nc21 (stereo not drawn),6.4,-10.1%[87.6 µM],-26.0%[87.6 µM],i
COc1cccc(-c2nc(N3CCOCC3)cc3c2CN(C)C3=O)c1,7.4,18.7%[87.6 µM],0.2%[87.6 µM],35.5µM*
c1cncc(-c2ccnc(NCCc3noc(C4CCCC4)n3)n2)c1,39.5,-11.1%,-1.2%,31.6µM*
COC(=O)c1cc(NC(=O)c2ccccc2OC)c(F)cc1F,.,.,.,i
SMILES,IP6K1 inhibitor,SNCA expr inhib,SNCA viab count,KDM5B inhibitor
CN(C)C[C@@H]1CN(c2ncccn2)C[C@H]1NC(=O)c1ccccc1Cl,2.4,-2.6%,-6.1%,22.4µM*
Cc1nc2ncccn2c1C(=O)N1CCC(=O)N(CC2CC2)C(C(C)C)C1 (stereo not drawn),9.3,-19.4%,2.4%,28.2µM*
COc1ccc(NC(=O)c2ccc3c(c2)C2(CCCN(C)C2)CN3Cc2cccnc2)cc1 (stereo not drawn),6.3,8.8%,0.6%,i
Cc1nccc(N2CCC(COc3cnc4c(ccn4CC(N)=O)c3)CC2)n1,-13.3,-3.7%[87.6 µM],3.0%[87.6 µM],?
CCc1c(C(=O)N2CCC(CO)(Cc3ccccc3)CC2)[nH]c2ccccc12,1.8,-19.9%,-16.8%,i
N#Cc1cc(C(=O)c2ccccc2OCC(=O)Nc2ccc(F)cc2)cn(C2CCCCC2)c1=O,.,.,.,i
O=C(COc1ccccc1)N1CCC2(CC1)CN(c1ncccn1)CC2CO (stereo not drawn),6.2,-13.9%,-5.2%,22.4µM*
CCn1cc(CN2CCN(Cc3ccccc3)CC2)ccc1=O,3.6,-2.7%,-5.3%,?
CCNC(=O)c1ccc2c(c1)C1(CCCN(C)C1)CN2C (stereo not drawn),-9.7,-26.8%[87.6 µM],0.3%[87.6 µM],31.6µM*
CC(C)c1noc(-c2cccn3c(CNC(=O)c4c(F)cccc4Cl)nnc23)n1,3.1,7.7%,4.9%,15.8µM*
Cn1ncc2c(C(=O)Nc3ccc(F)cc3)cc(-c3ccccc3C(F)(F)F)nc21,-2.0,.,.,.
COc1ccccc1Oc1c(C)oc2cc(OCC(=O)Nc3cccc(O)c3)ccc2c1=O,.,.,.,i
O=C(OCC(=O)N1CCOCC1)c1ccc2ccccc2n1,.,.,.,i
COc1ccccc1-c1ccnc(N[C@H]2CO[C@H]3[C@@H]2OC[C@@H]3NS(=O)(=O)c2cccs2)n1,-6.6,-22.7%,-0.7%,?
CCN1CCN(CCNC(=O)CCC[C@@H]2[C@H]3CCCN4CCC[C@@H](CN2C(C)=O)[C@@H]34)CC1,0.5,-15.7%,9.0%,i
CCCNC(=O)C12CC3CC(C1)CC(c1ccccc1)(C3)C2,.,.,.,i
CS(=O)(=O)CC[C@H](NC(=O)C1=C[C@@H](NC(=O)CCN)[C@@H](O)[C@H](O)C1)C(N)=O,15.9,-8.1%[87.6 µM],9.8%[87.6 µM],39.8µM*
Cc1ccc(-c2ccc3nnc(CNC(=O)c4cccc5[nH]ccc45)n3n2)cc1,-11.2,-2.1%,?,i
Cc1cn2nc(C(=O)NCc3ccc(F)cc3F)cc2c(N(C)Cc2ccccc2)n1,0.2,-28.4%,7.9%,i
C[S+](=O)([O-])c1ccc(-c2cc3c(ccn3Cc3ccncc3)c(N3CCOCC3)n2)cc1,-3.2,-14.7%,?,25.1µM*
CCCCCCCCOc1ccc(/C=C(/C#N)c2nc3ccccc3[nH]2)cc1,.,.,.,i
Cn1ncc(N2CCC(CNC(=O)c3cccc4ncccc34)C2)cc1=O (stereo not drawn),1.9,3.4%,-0.1%,i
COc1cccc(CCNC(=O)c2c(C)noc2-c2cc(OC)c(OC)c(OC)c2)c1,8.0,22.2%,2.9%,28.2µM*
O=C1Nc2ccc(-c3ccco3)cc2C(=O)N2CCN(C(=O)c3ccccc3)C[C@H]12,7.5,-34.6%[87.6 µM],2.5%[87.6 µM],35.5µM*
O=C(Nc1cccn2cnnc12)c1ccc(S(=O)(=O)NCCO)cc1,-4.5,-9.0%,-5.9%,28.2µM*
COc1ccc(-c2ccnc(N[C@H]3CO[C@H]4[C@@H]3OC[C@H]4OCC(=O)N(C)C)n2)cc1,2.2,-7.2%[87.6 µM],?,35.5µM*
C[C@@H](Nc1ccc(-c2nc(CCCc3ccccc3)no2)cn1)C(N)=O,2.3,-7.2%,-1.2%,?
CN1CCC2(C1)CN(Cc1ccccc1)c1ccc(C(=O)NC3COC3)cc12 (stereo not drawn),11.0,-4.2%[87.6 µM],4.4%[87.6 µM],39.8µM*
O=C(NCc1nnc2cc(-c3nc(C4CC4)no3)ccn12)c1cccc(Cl)c1,33.4,-23.7%,-12.2%,14.1µM*
Cc1cc(-c2cc3c(cn2)CN(Cc2ccccc2F)CCN3)ccn1,-7.1,79.0%[87.6 µM],-23.5%[87.6 µM],35.5µM*
